KCNH2 3.1 inh = qHTS for Inhibitors of KCHN2 3.1: Mutant qHTS. 340,000 tested, 0.95% active. activity change, % (tested at about 1.8 µM). U2OS KCNH2 3.1, thallium flux FluxOr; stronger effect = lower value;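 active = maximum activity change below -70%; inconclusive = maximum activity change from -70% to -50%; inactive = maximum activity change above -50%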;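 note: thallium influx rate constant from kinetic fluorescence after stimulation buffer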
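Thallium flux via FluxOr fluorescence (Red40 quencher, 45 min loading) in U2OS cells virally expressing the KCNH2 3.1 isoform (1.77 x 10^8 /mL virus, overnight at 37 C). Rate constants from 2-min kinetic reads post-stimulation, normalised to positive and negative controls.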
Six1-Eya2 blk = qHTS Assay for Inhibitors of the Six1/Eya2 Interaction; Homeobox protein SIX1 (Homo sapiens) + Protein phosphatase EYA2 (Homo sapiens), …; AlphaScreen GST-Six1/His-Eya2 binding, biochemical; stronger effect = lower value; activity change, % (no concentration beside the values); 360,000 tested, 0.56% active
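GST-Six1 + His-Eya2 (5X stock: 250/500 nM); Tris pH 8.0, 300 mM NaCl, 0.05% BSA, 0.02% Tween 20; GSH donor/Ni acceptor beads; 1 h 37 °C dark; AlphaScreen readout.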
JMJD2E inh = qHTS Assay for Inhibitors of Human Jumonji Domain Containing 2E (JMJD2E) | Potency, µM (titrated, usually from 57.1 µM), for inactives: at the highest dose activity change, negative = inhibition, most hits filed as inhibitors | 230,000 tested, 1.6% active | JMJD2E catalytic domain, FDH-coupled NADH fluorescence (FDH is formaldehyde dehydrogenase) | Lysine-specific demethylase 4E (Homo sapiens), B2RXH2 | AID 2147, 2009; active = well fitted inhibition curve with a large enough effect, not every such curve was filed as active; inconclusive = small, poorly fitted or top-dose-only effect, or another doubt; inactive = no such curve, though single readings can be large or run the other way;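 note: potency is the fitted concentration of half-maximal effect; 0% = wells with enzyme and -100% = buffer wells without enzyme; nearly all actives have a fitted effect of over 50% in size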
Target sequence (B2RXH2 1-337 limits assumed): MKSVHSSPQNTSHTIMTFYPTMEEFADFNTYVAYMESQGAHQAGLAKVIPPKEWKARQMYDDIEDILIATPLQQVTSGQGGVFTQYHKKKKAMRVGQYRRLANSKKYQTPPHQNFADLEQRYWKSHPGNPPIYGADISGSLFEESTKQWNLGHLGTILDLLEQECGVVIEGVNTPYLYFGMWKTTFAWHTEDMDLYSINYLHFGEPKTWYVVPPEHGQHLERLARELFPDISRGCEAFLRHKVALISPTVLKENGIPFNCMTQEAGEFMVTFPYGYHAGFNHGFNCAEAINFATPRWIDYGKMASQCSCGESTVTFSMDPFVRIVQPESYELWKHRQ
CtBP-E1A inh = qHTS Assay for Inhibitors of the CtBP/E1A Interaction. CtBP / adenovirus E1A interaction (AlphaScreen). AlphaScreen GST-E1A/His-CtBP binding, 1536-well; stronger effect = lower value. activity change, % (concentration not given with the values). 340,000 tested, 0.49% active. AID 651724, 2012
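Homogeneous bead-based format: GST-tagged E1A captured on glutathione donor beads, His-tagged CtBP on nickel acceptor beads; compounds precede bead addition by 2 h at 37 °C.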
KCNH2 WT inh = qHTS for Inhibitors of KCHN2 3.1: Wildtype qHTS; Voltage-gated inwardly rectifying potassium channel KCNH2 (Homo sapiens), Q12809; U2OS, BacMam KCNH2, thallium flux FluxOr; stronger effect = lower value; activity change, % at 1.84 µM; 340,000 tested, 0.37% active;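 active = maximum activity change below -70%; inconclusive = maximum activity change between -70% and -50%; inactive = maximum activity change above -50%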
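U2OS cells were transduced with wild-type KCNH2 virus (2.03 x 10^8 / mL) for 4 h at room temperature, then cultured overnight at 37 C. Thallium flux was read with FluxOr dye. Rate constants were normalized to DMSO controls.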
* marks the source's active call; other numbers are inactive results; ? = inconclusive; . = no result shown; ! = not confirmed by another sample. Rows were chosen to be rich in hits. Some 2% of all compounds tested hit in one or more screens of this group. Cut-off read from the data, not from the text of the source, unless noted: active = activity change below about -65%; inconclusive = mostly about -30% to -63%; inactive = weaker than that. Unless noted, % is set by controls: 0 for no effect and ±100 for the full control effect.

SMILES	KCNH2 3.1 inh	Six1-Eya2 blk	JMJD2E inh	CtBP-E1A inh	KCNH2 WT inh
COc1cc(CN2CCC(CO)(CCOc3ccccc3)CC2)cc(OC)c1	?	-1	8%	.	19
O=C(CCc1c[nH]c2ccccc12)OCC(=O)N1CCN(S(=O)(=O)c2ccccc2)CC1	-17	-2	.	0	-101*
NS(=O)(=O)c1cccc(NC(=O)COc2ncnc3c2cnn3-c2ccccc2)c1	-2	-6	-4%	-5	1
O=C(N/N=C/c1ccc(O)cc1O)/C(=C/c1ccccc1)CCO	-6	-89*	16µM*	-92*	-2
CCOC(=O)C1CCCN(C(=O)c2cc(S(=O)(=O)N3CCCCCC3)ccc2OC)C1 (stereo not given)	12	1	.	6	15
CC(=O)c1ccc(OC(=O)CCc2ccccc2)cc1	-11	-79*	.	?	-4
O=C(NNc1ccc(Cl)cc1)c1c(F)cccc1Cl	-14	-5	3%	-2	-4
O=C(N/N=C(\c1ccccc1)c1ccccn1)c1cccc([N+](=O)[O-])c1	-42	-91*	-5%	.	-5
COc1ccccc1C1=NNC(=NCc2ccccc2)SC1	-3	-6	?	0	-4
Cc1ccc(CCNC(=O)CS(=O)Cc2nc(-c3ccccc3Cl)oc2C)cc1 (stereo not given)	-11	-20	.	.	6
COC1=CC(=O)C(O)=C/C1=C\C=C\c1ccccc1	.	.	13µM*	.	.
O=C(CCc1ccccc1)Nc1cc(C(F)(F)F)ccc1Cl	4	19	3%	35	-15
COc1ccc(CN2C3CCCC2CC(NC(=O)Nc2cccc(C)c2)C3)cc1 (stereo not given)	-114*	0	-4%	-1	-87*
Cc1cc(C(=O)N/N=C/c2ccc([N+](=O)[O-])o2)c(C)o1	-92*	-15	3%	.	-14
O=C(C1CCC(CNc2c(N3CCCCC3)c(=O)c2=O)CC1)N1CCN(C2CCCCC2)CC1 (stereo not given)	-10	1	-12%	3	-1
CC(C)C(N)c1csc(Nc2ccc(C(=O)NCCCO)cn2)n1 (stereo not given)	.	?	.	-75*	.
CCOC(=O)/C(=C/c1ccc(OC(=O)c2ccccc2)cc1)C(C)=O	9	?	7.9µM*	-26	1
COc1ccc(-c2c[n+]3c4n2CCCCC4=C(c2ccc(Br)cc2)C3)cc1	-169*	?	?	-23	17
CCCCc1ccc(NC(=O)N2CCN(c3cc(C)nc4ccccc34)CC2)c(C)c1	-94*	0	.	0	-44
CCOC(=O)C1=C(C)N(c2ccc(C)cc2)C(=O)/C1=C\c1ccc(O)c(OC)c1	-4	-16	2.2µM*	-9	-3
O=C(CCCN1C(=O)/C(=C/c2ccccc2)SC1=S)Nc1ccccc1O	1	-12	1%	-24	-3
Cn1c(=O)c2cc(S(=O)(=O)NCCC(=O)N3CC=C(c4ccccc4)CC3)ccc2n(C)c1=O	-16	?	6%	-86*	-8
O=C(Nc1nc2ccccc2[nH]1)c1ccc(F)cc1	-97*	-10	?	-16	5
Nc1[nH]c(N=NC(=O)c2ccccc2)c2ccccc12	4	6	3%	-3	-2
COC(=O)[C@@H]1C[C@@]2(O)[C@H](O)[C@H](O)[C@H](O)C[C@H]2N1Cc1ccc(-c2ccccc2)cc1	12	1	8.9µM*!	5	1
Cc1ccc(NC(=S)NNC(=O)c2nnn(-c3ccccc3)c2C)cc1	-16	-75*	?	-1	-3
CCCC(=O)N1CCN(c2ccc(NC(=O)c3cc4ccccc4o3)cc2Cl)CC1	-90*	-14	?	-8	?
CCS(=O)(=O)N1Cc2ccccc2CC1C(=O)Nc1cccc(S(=O)(=O)N(C)C)c1 (stereo not given)	15	0	.	6	2

Assay outcomes: PubChem BioAssay, National Center for Advancing Translational Sciences (NCATS)
